{"source": "PubChem BioAssay (EPA / NIEHS)", "note": "Calls of active or inactive are those of the source. How the source made its calls: active means hit-call score of the fitted dose curve at least 0.9, where 1 is the maximum; inactive means score below 0.9.", "data": [{"read-out": "DNA damage-inducible transcript 3 (DDIT3), DDIT3 (gene 1649)", "assay": "LTEA_HepaRG_DDIT3: Life Technologies and Expression Analysis (LTEA) Assay for DNA damage-inducible transcript 3 (DDIT3) using HepaRG (AID 2283488)", "conditions": "mRNA level, 48 h; actives raise or lower the signal", "procedure,_shortened": "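HepaRG plated 48 h, switched to serum-free induction medium, dosed 48 h (100 uM top, half-log, 8 pts, 0.5% DMSO, n=2); RNA isolated; DDIT3 by qRT-PCR; bidirectional curve fit vs DMSO.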", "values": [{"smiles": "CC(=O)OCC(COC(C)=O)OC(C)=O", "outcome": "inactive"}, {"smiles": "CCCC(=O)O", "outcome": "inactive"}, {"smiles": "Cc1cc(Cc2ccc(N)c(C)c2)ccc1N", "outcome": "inactive"}, {"smiles": "CCCCC(CC)CO", "note": "(stereo not drawn)", "outcome": "inactive"}, {"smiles": "CC1(C)C(=O)NC(=O)N1CO", "outcome": "inactive"}, {"smiles": "O=C(O)CC(O)(CC(=O)O)C(=O)O", "outcome": "inactive"}, {"smiles": "CCCCCCC(CCCCCCCCCCC(=O)OCC(COC(C)=O)OC(C)=O)OC(C)=O", "note": "(stereo not drawn)", "outcome": "inactive"}, {"smiles": "NC1CCCCC1", "outcome": "inactive"}, {"smiles": "CC(C)(O)c1ccc(CNC(=O)c2cccnc2Oc2ccc(F)cc2)cc1", "outcome": "inactive"}, {"smiles": "C=CCCCCCCCCCCCC", "outcome": "inactive"}, {"smiles": "CC(C)OC(=O)C(C)(C)Oc1ccc(C(=O)c2ccc(Cl)cc2)cc1", "outcome": "inactive"}, {"smiles": "O=C(Oc1ccccc1)c1cccc(C(=O)Oc2ccccc2)c1", "outcome": "inactive"}, {"smiles": "CN(C)C(=O)NC1(c2ccccc2)CCN(CCC[C@]2(c3ccc(Cl)c(Cl)c3)CCCN(C(=O)c3ccccc3)C2)CC1", "AC50": "18.1 µM (active)"}, {"smiles": "O=C1OC(c2ccc(O)cc2)(c2ccc(O)cc2)c2ccccc21", "outcome": "inactive"}, {"smiles": "CC(=O)OC1CC(C)OC(C)O1", "note": "(stereo not drawn)", "outcome": "inactive"}, {"smiles": "O=C(O)c1cccnc1", "outcome": "inactive"}, {"smiles": "NCCOCCOCCN", "outcome": "inactive"}, {"smiles": "O=C1O[C@H]([C@H](O)CO)C(O)=C1O", "outcome": "inactive"}, {"smiles": "CCN(CC)CCOc1ccc(C(=C(Cl)c2ccccc2)c2ccccc2)cc1", "AC50": "42 µM (active)"}, {"smiles": "CCCCC(CC)COP(=O)(OCC(CC)CCCC)OCC(CC)CCCC", "note": "(stereo not drawn)", "outcome": "inactive"}, {"smiles": "CC(=O)CC(c1ccccc1)c1c(O)c2ccccc2oc1=O", "note": "(stereo not drawn)", "outcome": "inactive"}, {"smiles": "C/C=C/c1ccc(OC)cc1", "outcome": "inactive"}, {"smiles": "O=C(O)c1[nH]n(-c2ccc(S(=O)(=O)O)cc2)c(=O)c1N=Nc1ccc(S(=O)(=O)O)cc1", "outcome": "inactive"}]}]}
